Experimental findings from PubChem BioAssay AID2546 (National Center for Advancing Translational Sciences (NCATS), 2010) are described below.

In all, about 310,000 compounds went through this assay and about 11,000 (3.5%) were called active. Roughly 8% stayed inconclusive and do not appear here. The call rests on the fitted dose curve; in most records, active means well fitted inhibition curve with a large enough effect; inconclusive means small, poorly fitted or top-dose-only effect, or effect the other way; inactive means flat fitted curve, though single readings scatter. The full list was thinned out, with actives kept by preference.
On the % scale 0 is the no-effect control and ±100 the full control effect; potency means the concentration at half of the fitted maximal effect.

This experiment in a line: VP16 counterscreen qHTS for inhibitors of ROR gamma transcriptional activity.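 Further: Gal4-VP16 expression switched on by copper sulfate through the metallothionein promoter; nearly all actives have a fitted effect of over 50% in size.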 The settings on record: Drosophila S2 Gal4-VP16 UAS-luciferase, luminescence, 20 h; series mostly up to 53.6 µM; activity, negative = inhibition: at the top concentration. In general terms: Counterscreens check selectivity or assay interference.
As to `CCCCc1cc(=O)oc2c(C)c(OCC(=O)N3CCC(C(N)=O)CC3)ccc12`, the “activity, negative = inhibition” value was 4.32% (inactive).

Consider `COc1ccc(-c2nnc3ccc(SCc4ccccc4)nn23)cc1`, for which the “activity, negative = inhibition” value is -14.2% (inactive).

With `CCOc1ccc2[nH]c(C(=O)N/N=C/c3cccc(OC)c3OC)cc2c1`, the “activity, negative = inhibition” value is 4.44% (inactive).

For `COC(=O)c1cccc(N(C(=O)CNC(=O)c2cccs2)C(C(=O)NCC2CCCO2)c2ccc(OC)c(OC)c2)c1` (configuration not stated), the “activity, negative = inhibition” value is -2.8% (inactive).

With `CN(Cc1ccccc1)C(=O)c1ccc(COc2ccccc2)cc1`, the “activity, negative = inhibition” value was -10.8% (inactive).

Take `CC(C)C(=O)Nc1c2c(nn1-c1ccccc1)CSC2`: the “activity, negative = inhibition” value is -3.16% (inactive).

For the compound `COC(=O)c1ccc(C(=O)NC2CC(C)(C)Cc3c2cnn3-c2ccc(F)cc2)nc1` (configuration not stated), the “activity, negative = inhibition” value was -7.58% (inactive).

Regarding `CCc1ccc(-c2nc(SCC(=O)NC3CCCC3)n[nH]2)cc1`, the Potency was 14.1 µM (active).

For the compound `CCOc1ccc2c(c1)c(=O)c(S(=O)(=O)c1ccc(C)cc1)cn2CC`, the “activity, negative = inhibition” value was -5.33% (inactive).

For `O=C(/C(=C/c1cccc(Cl)c1)c1nc2ccccc2[nH]1)c1ccccc1`, the Potency is 12.6 µM (active).

Take `CC(=O)c1ccc(NC(=O)c2sc3nc4n(c(=O)c3c2C)CCCCC4)cc1`: the “activity, negative = inhibition” value was 2.75% (inactive).

For `O=S(=O)(ON(c1ccccc1)S(=O)(=O)c1ccccc1)c1ccccc1`, the “activity, negative = inhibition” value is 13.6% (inactive).

In the case of `COc1cc(-n2c(C)nc3cc(C(=O)NCc4ccco4)ccc32)cc(OC)c1OC`, the “activity, negative = inhibition” value was -0.501% (inactive).

Consider `CCCn1nc(NC(=O)C(C)C)c2cc3cc(OC)ccc3nc21`, for which the “activity, negative = inhibition” value was -15.8% (inactive).

With `Cc1cc2[nH]ncc2cc1NC(=S)NC(=O)c1ccccc1`, the “activity, negative = inhibition” value was -12.9% (inactive).

`CCOC(=O)c1c(NC(=O)C2(C)Cc3ccccc3C(=O)O2)sc2c1CCCC2` (configuration not stated): the “activity, negative = inhibition” value is 1.28% (inactive).

For the compound `Cc1ccc(NC(=O)C(C)c2cccc(C(=O)c3ccccc3)c2)cc1` (configuration not stated), the Potency is 7.08 µM (active).

Consider `CCCc1cc(=O)oc2cc(OCC(=O)Nc3ccc(CN4CCOCC4)cc3)c(Cl)cc12`, for which the “activity, negative = inhibition” value is -13% (inactive).

Regarding `O=C(/C=C/c1ccccc1[N+](=O)[O-])NCC1CCCO1` (configuration not stated), the “activity, negative = inhibition” value is 3.92% (inactive).

Consider `O=[N+]([O-])c1ccc(O)c(/C=N/Nc2ccccc2[N+](=O)[O-])c1`, for which the “activity, negative = inhibition” value is -15% (inactive).

Turning to `COCn1c(C(O)c2ccccc2)cc2ccccc21` (configuration not stated), the “activity, negative = inhibition” value is -7.58% (inactive).

With `COc1ccc(N2CCN(S(=O)(=O)CCNC(=O)C34CC5CC(CC(C5)C3)C4)CC2)cc1`, the “activity, negative = inhibition” value was -20.6% (inactive).

As to `COc1ccc(Cl)cc1NC(=O)c1cccc(N2C(=O)C3CC=CCC3C2=O)c1` (configuration not stated), the “activity, negative = inhibition” value was -23.2% (inactive).

`COc1ccc(CN2C(=O)C(C)S/C2=N/N=C/c2ccco2)cc1` (configuration not stated): the “activity, negative = inhibition” value was 13.3% (inactive).

With `O=C(N/N=C/c1ccccn1)C12CC3CC(CC(C3)C1)C2`, the Potency was 20 µM (active).

For `COc1ccc(N(CC(=O)Nc2cc(OC)ccc2OC)S(=O)(=O)c2c(C)noc2C)cc1`, the “activity, negative = inhibition” value is -9.43% (inactive).

For the compound `COc1cc(C(=O)N[C@@H](C)C(=O)NCc2ccco2)cc(OC)c1OC`, the “activity, negative = inhibition” value is -12.1% (inactive).

Take `CCOC(=O)N1CCN(S(=O)(=O)c2ccc(Br)cc2)CC1`: the “activity, negative = inhibition” value was 2.58% (inactive).

Consider `COc1cc(C(=O)NC(=S)NCc2ccco2)cc(OC)c1OC`, for which the Potency is 6.31 µM (active).

With `CC(C)NC(=O)C(c1ccc(F)cc1)N(C(=O)CCC(=O)Nc1ccccn1)c1ccccc1F` (configuration not stated), the “activity, negative = inhibition” value is -8.21% (inactive).

Turning to `CCOC(=O)C1=C(C)Nc2nc3ccccc3n2C1c1cccs1` (configuration not stated), the Potency was 5.01 µM (active).

In the case of `O=C(C1CCN(Cc2ccc(Cl)cc2)CC1)N1CCN(Cc2ccc3c(c2)OCO3)CC1`, the “activity, negative = inhibition” value is -22.4% (inactive).

As for `Cc1cccc(C(=O)Nc2ccc(Oc3cnccn3)cc2)c1`, the “activity, negative = inhibition” value was 18.6% (inactive).

`Cc1cc(C)cc(NC(=S)NCc2ccc(F)cc2)c1`: the Potency was 3.98 µM (active).

As for `CCS(=O)(=O)N1Cc2ccccc2CC1C(=O)Nc1nc2ccc(F)cc2s1` (configuration not stated), the Potency was 11.2 µM (active).

In the case of `NC(=O)CC(NC(=O)Cc1ccc(Br)cc1)c1ccc(NC2CC3CCC2C3)c([N+](=O)[O-])c1` (configuration not stated), the “activity, negative = inhibition” value is -5.02% (inactive).

For `O=C(C[C@H]1C(=O)N(c2ccc(F)c(F)c2)C[C@@H]1Cc1ccccc1)Nc1ccccc1`, the “activity, negative = inhibition” value was -4.57% (inactive).

As for `CCOc1c(OC)cccc1C(=O)NCC1(c2ccccc2)CCCC1`, the “activity, negative = inhibition” value was -5.15% (inactive).

On to `COC(=O)c1ccc(CSc2ccccc2C)o1`, for which the “activity, negative = inhibition” value was -1.68% (inactive).

In the case of `COc1ccc2[nH]cc(CCN3C(=O)c4ccc(C(=O)O)cc4C3=O)c2c1`, the “activity, negative = inhibition” value is -9% (inactive).

For `Cc1ccc(-n2nc3cc(Cl)c(NC(=O)c4ccco4)cc3n2)cc1`, the “activity, negative = inhibition” value was 1.07% (inactive).

Turning to `COc1ccc(CNC(=O)CN(Cc2ccccc2Cl)C(=O)c2csnn2)cc1`, the “activity, negative = inhibition” value was 10.7% (inactive).

For the compound `O=C(Cc1c(Cl)cccc1Cl)NC1CC1`, the “activity, negative = inhibition” value is -0.236% (inactive).

`Cc1sc2ncn(CC(=O)NCCCC(=O)N3CCN(c4ccccc4F)CC3)c(=O)c2c1C`: the “activity, negative = inhibition” value is -6.88% (inactive).

On to `Cc1cc(-c2ccc(C)c(S(=O)(=O)NCCCN(Cc3ccccc3)C(C)C)c2)on1`, for which the “activity, negative = inhibition” value is 13.3% (inactive).

Take `CCOC(=O)c1c(-c2ccc(-c3ccccc3)cc2)csc1NC(=O)CCC(=O)O`: the “activity, negative = inhibition” value is -6.4% (inactive).

As to `COc1ccc(C2CC(c3ccc([N+](=O)[O-])cc3)=NN2C(C)=O)cc1` (configuration not stated), the “activity, negative = inhibition” value was -8.56% (inactive).

As for `CC(C)c1nc(CNC(=O)CC2C(=O)NCCN2Cc2cccc(F)c2F)cs1` (configuration not stated), the “activity, negative = inhibition” value is -1.75% (inactive).

For `COc1ccc(CCNC(=O)c2c(C)nn(-c3ccccc3)c2Cl)cc1`, the “activity, negative = inhibition” value is -1.46% (inactive).

On to `CCOC(=O)C1(Cc2ccccc2C)CCCN(C(=O)c2ccc(COC)o2)C1` (configuration not stated), for which the “activity, negative = inhibition” value was 11.1% (inactive).

Turning to `CCOC(=O)c1c(-c2cccc(C)c2)csc1NC(=O)c1c(-c2ccccc2)noc1C`, the “activity, negative = inhibition” value is -9.8% (inactive).

As to `Cc1ccc(NC(=S)N(CCCN2CCC(C)CC2)Cc2ccco2)cc1`, the “activity, negative = inhibition” value is 2.2% (inactive).
